This is an account of results in PubChem BioAssay AID1345082 (National Center for Advancing Translational Sciences (NCATS), 2018).

The whole screen tested about 94,000 compounds, of which about 4,000 (4.3%) were called active. Another 29% or so got no clear call; they are omitted. The sample holds actives, similar compounds and a random draw of the others, so the mix is not that of the screen. Unmarked numbers belong to inactive results. Calls come from the whole dose curve; as a rule, active = well fitted inhibition curve with a large enough effect; inconclusive = small, poorly fitted or top-dose-only effect; inactive = no such curve, though single readings can be large or run the other way.
% is set by controls: 0 for no effect and ±100 for the full control effect; potency is the fitted concentration of half-maximal effect.

This test is described as follows: Cytotoxic Profiling in NIH 3T3 Cell Line of Diverse Libraries Using Quantitative High-Throughput Screening. Note: nearly all actives have a fitted effect of over 55% in size. As to conditions: NIH 3T3 viability, CellTiter-Glo ATP luminescence, 48-72 h; series mostly up to 96.7 µM; activity change, negative = cytotoxicity: at the top concentration. An excerpt:
Cell-based phenotypic screening is a commonly used approach to discover biological pathways, novel drug targets, chemical probes and high-quality hit-to-lead molecules. Many hits identified from high-throughput screening campaign are ruled out through a series of follow-up potency, selectivity/specificity, and cytotoxicity assays. Prioritization of molecules with little or no cytotoxicity for a more in-depth downstream evaluation influence the future direction of projects, so cytotoxicity profiling of the screening libraries at early stage is essential for increasing the likelihood of candidate success. In this study, we analyzed results from a cell-based cytotoxicity screening campaign, comprising nearly 10,000 compounds in NCATS annotated libraries, and over 100,000 compounds in a diversity library, evaluated in four normal cell lines (HEK 293, NIH 3T3, CRL-7250 and HaCat) and a cancer cell line (KB 3-1, a HeLa subline) with overall screening outcomes, hit rates, pan-activity and selectivity. For the annotated library, we also examined the primary targets and mechanistic pathways regularly associated with cell death. To our knowledge, this is the first study to use high-throughput screening to profile large libraries for cytotoxicity assessment in both normal and cancer cell lines. In summary, the results generated here constitutes a valuable resource for the scientific community and provides insight on identifying cytotoxic compounds with particular mechanisms of action, and prioritizing compounds with suitable cytotoxicity profile for further evaluation.
NIH 3T3 cells were seeded into white 1536-well plates using a Multidrop Combi peristaltic dispenser (ThermoFisher, Waltham, MA) at a density of 400 cells/well in 5 uL of medium respectively. A pintool (Kalypsys) was used to transfer 23 nL of compound solution to the 1536-well assay plates. After 48 or 72 hr incubation at 37 degree Celsius, 5% CO2 and 95% humidity, 2.5 uL of CellTiter-Glo (Promega) was dispensed into each well using a dispenser (Aspect Automation, St. Paul, MN) with solenoid valves (Lee Valves, Westbrook CT). Plates were left at room temperature for 10 min before imaging the ATP-coupled luminescence using a ViewLux microplate imager (PerkinElmer, Waltham, MA).
For orientation: In ATP-based viability assays light output follows the ATP content of the culture.
As to `CC(C)N1CC2CCC(C1)N2C(=O)N1CCCC1`, the “activity change, negative = cytotoxicity” value was 0.693% [at 138 µM]. Turning to `CCCCc1cn(C[C@H]2CC3CCN2C[C@@H]3C(=O)NCc2ccccc2)nn1` (stereo not given in full), the “activity change, negative = cytotoxicity” value was -15.6% [at 174 µM]. On the same count and under the same terms, the same measure for `Cn1cccc1CN1CCC2(COc3ccncc3[S+](=O)([O-])N2)C1` (stereo not given): -1.63%. Still for that read-out and setting: the result for `O=C([C@H]1CN2CCC1C[C@@H]2Cn1cc(-c2ccccc2)nn1)N1CCOCC1` (stereo not given in full) reads 1.2% [at 174 µM]; that for `FC(F)(F)CN1C2CCC1CN(c1ccc(Cl)nn1)C2`, 1.46%; that for `COc1cc2c(cc1OC1CCCC1)NC(=O)C21CCN(C(=O)c2ccnn2C)CC1`, -19.9% [at 138 µM].

For the compound `Cn1cc(CN2CCN(C(=O)COc3ccc(F)cc3)CC2)ccc1=O`, the “activity change, negative = cytotoxicity” value is -12.8%. Same read-out and setting: the same measure for `O=C(Cc1ccc(F)cc1)N1CCN(C2CCN(Cc3cccnc3)C2=O)CC1` (stereo not given): -13.6%.

On to `COc1ccc(-c2cc([C@H]3CN4CC[C@H]3C[C@@H]4CNC(=O)c3ccccc3)n(C)n2)cc1OC`, for which the “activity change, negative = cytotoxicity” value was -22.8%. Take `Cc1ccc(S(=O)(=O)NC[C@H]2C[C@@H]3CCN2C[C@@H]3CN2CCN(c3ncccn3)CC2)cc1`: the “activity change, negative = cytotoxicity” value is -13.2%. Consider `COc1cc2c(cc1OCc1ccccc1)NC(=O)C21CCN(C(=O)C(C)C)CC1`, for which the Potency was 14.1 µM (active). With `CCC(=O)N1CCC2(CC1)c1nccn1-c1ccccc1CN2CC(C)C`, the “activity change, negative = cytotoxicity” value is -8.23%. Still for that read-out and setting: the result for `CN(C)[C@@H]1CN(C(=O)Cc2ccc(F)cc2)C[C@H]1CO` reads 1.09%; that for `O=C(O)COCC(=O)N1C[C@@H]2C[C@H](C1)c1c(-c3ccc4ccccc4c3)ccc(=O)n1C2`, 0.104% [at 174 µM]; that for `CCCSc1ncc(CN2CC[C@H]3CNC[C@H]32)cn1`, -19.6%.

`Cc1nc(-c2ccccc2)cc([C@H]2CN3CC[C@H]2C[C@@H]3CNC2CCN(C)CC2)n1`: the Potency is 56.2 µM (active). As to `CCC(CC)c1cc([C@H]2CN3CC[C@H]2C[C@@H]3CNS(=O)(=O)Cc2ccccc2)nc(-c2ccncc2)n1`, the Potency is 22.4 µM (active). `CCOC(=O)[C@H]1CN(C(=O)N2CCOCC2)[C@]2(C)C(=O)N(CC(=O)N(C)C)c3ccccc3[C@H]12`: the “activity change, negative = cytotoxicity” value is -22.1% [at 46.1 µM]. On the same count and under the same terms, the result for `O=C1NC2(Cc3ccccc31)CN(Cc1ccncc1)C2` reads -1.85% [at 138 µM]. Take `COc1ccccc1-c1cc([C@H]2CN3CC[C@H]2C[C@@H]3CNC(C)=O)n(C)n1`: the “outcome” value was “inactive [at 174 µM]”. In the case of `Cc1nc(-c2ccccc2)cc([C@H]2CN3CC[C@H]2C[C@@H]3CNC2CCOCC2)n1`, the Potency is 31.6 µM (active).

On to `COc1cc2c(cc1OCc1ccccc1)NC(=O)C21CCN(CCC(C)C)CC1`, for which the Potency is 89.1 µM (active). Take `Cn1nc(-c2cccs2)cc1[C@H]1CN2CC[C@H]1C[C@@H]2CNC(=O)CCCC(=O)O`: the “outcome” value is “inactive [at 174 µM]”. For the compound `O=[S+]1([O-])NCC2(CCN(Cc3cccnc3)C2)Oc2ncccc21` (stereo not given), the compound was classed as inactive. Turning to `COc1ccc([C@@H]2CN(C(=O)c3c(C)noc3C)[C@@H]3C4CCN(CC4)[C@@H]32)cc1`, the “activity change, negative = cytotoxicity” value is -2.69%. For `COc1ccc(C(=O)NC[C@H]2C[C@@H]3CCN2C[C@@H]3c2cc(-c3ccccc3)nn2C)cc1`, the Potency was 89.1 µM (active).

`Cc1ccc(C(=O)N2CCC3(CC2)c2nccn2-c2ccccc2CN3C)cc1C`: the “activity change, negative = cytotoxicity” value is -2.76%. As for `COc1cc2c(cc1-c1ccncc1)NC(=O)C21CCN(C(C)=O)CC1`, the Potency was 28.2 µM (active). Turning to `CC1=NOC2(CCN(Cc3c[nH]c4ccccc34)CC2)C1`, the “outcome” value is “inactive [at 138 µM]”. Consider `Cn1nc(-c2cccs2)cc1[C@H]1CN2CC[C@H]1C[C@@H]2CNC(=O)Nc1ccccc1`, for which the Potency was 100 µM (active).

With `CC1=NOC2(CCN(Cc3cncs3)C2)C1` (stereo not given), the “outcome” value is “inactive [at 138 µM]”. In the case of `CCNC(=O)N1CC2CN(C(C)C)CC(C1)O2`, the “activity change, negative = cytotoxicity” value was -0.941%. `O=C1NC2(Cc3ccccc31)CN(CC1CC1)C2`: the “activity change, negative = cytotoxicity” value was 0.241% [at 174 µM].

As for `CCCNC(=O)OC[C@H]1C[C@@H]2CCN1C[C@@H]2c1cc(-c2ccc(OC)c(OC)c2)nn1C`, the “activity change, negative = cytotoxicity” value was -28.8%. As to `CN(C)C(=O)[C@H]1CN2CCC1C[C@@H]2Cn1cc(-c2ccc(-c3ccccc3)cc2)nn1` (stereo not given in full), the “activity change, negative = cytotoxicity” value is -19.8% [at 174 µM].
